Test results taken from PubChem BioAssay.
Measured potencies and affinities stand elsewhere. Inconclusive results are not listed. The source made the active and inactive calls. Unless noted, how the calls were made is not given here.

Columns and labels:
[1] = RMG-1 ovarian cancer cell viability loss – cherry-pick, dose response (AID 687029;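 active means signal drop whose fitted half-maximal concentration is at most twice the top valid dose, in every test run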;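 further: cells exposed to compound for 96 hours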)
[2] = IOSE-T80 viability loss, PAX8-independent line – cell-based, cherry-pick, selectivity assay for PAX8 inhibitor project, dose response (AID 687032;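 active means fitted half-maximal concentration for viability loss no higher than twice the top valid dose, in every repeat run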;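 further: cells exposed to compound for 96 h before reading; 0% = neutral control wells and -100% = 2 µM mitoxantrone kill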)
[3] = general cell-killing toxicity readout – plate reader, dry powder samples, cytotoxicity control for PAX8 inhibitor project, dose response (AID 743021)
[4] = IGROV1 cell killing – plate reader, dry powder samples, PAX8 inhibitor project, dose response (AID 743043);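 further: more negative means fewer viable cells or more cytotoxicity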
[5] = toxicity toward immortalized ovarian surface epithelium – cell-based, plate reader, dry powder samples, cytotoxicity control for PAX8 inhibitor project, dose response (AID 743045);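 further: 0% = neutral control median and -100% = positive control median; more negative values mean more cell killing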
[6] = A2780 cell killing – plate reader, dry powder samples, cytotoxicity control, dose response (AID 743046);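 further: 0% = neutral control wells and -100% = cytotoxic reference compound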
[7] = OVCAR-3 cell viability loss – plate reader, dry powder samples, PAX8 inhibitor project, dose response (AID 743044); settings: max activity: at 35 µM, hits give low values unless noted
[8] = OVCAR8 cell viability loss – plate reader, dry powder samples, PAX8 project, dose response (AID 743197)

Measured: max activity

C[C@@H]1CN([C@@H](C)CO)C(=O)c2cc(NC(=O)Nc3ccc(F)cc3)ccc2O[C@@H](C)CCCCO[C@@H]1CN(C)Cc1ccc(C(F)(F)F)cc1
inactive: [1] | [2] | [3] | [4] | [5]

C[C@@H]1CCCCO[C@H](CN(C)Cc2ccc(Cl)c(Cl)c2)[C@H](C)CN([C@@H](C)CO)C(=O)c2cc(NC(=O)Nc3ccc(C(F)(F)F)cc3)ccc2O1
not listed: [7] | [8]
inactive: all other assays above

C[C@@H]1CCCCO[C@H](CN(C)Cc2ccc(Cl)c(Cl)c2)[C@@H](C)CN([C@@H](C)CO)C(=O)c2cc(NC(=O)Nc3ccc(C(F)(F)F)cc3)ccc2O1
not listed: [7] | [8]
inactive: all other assays above

COc1ccc(NC(=O)N(C)C[C@H]2OCCCC[C@@H](C)Oc3ccc(NC(=O)Nc4ccc(C(F)(F)F)cc4)cc3C(=O)N([C@@H](C)CO)C[C@@H]2C)cc1
not listed: [7] | [8]
inactive: all other assays above

C[C@@H]1CCCCO[C@@H](CN(C)C(=O)Nc2ccc(F)cc2)[C@H](C)CN([C@@H](C)CO)C(=O)c2cc(NC(=O)Nc3ccc(C(F)(F)F)cc3)ccc2O1
inactive: [1] | [2] | [3] | [4] | [7] -4.11% | [5] | [6] | [8]

C[C@H]1CCCCO[C@@H](CN(C)Cc2ccc(Cl)c(Cl)c2)[C@@H](C)CN([C@@H](C)CO)C(=O)c2cc(NC(=O)Nc3ccc(C(F)(F)F)cc3)ccc2O1
inactive: [1] | [2] | [3] | [4] | [5]

C[C@H](CO)N1C[C@H](C)[C@H](CN(C)Cc2ccc(C(F)(F)F)cc2)OCCCC[C@H](C)Oc2ccc(NC(=O)CCC(F)(F)F)cc2C1=O
not listed: [7] | [8]
inactive: all other assays above

Cc1noc(C)c1S(=O)(=O)Nc1ccc2c(c1)C(=O)N([C@@H](C)CO)C[C@H](C)[C@@H](CN(C)C(=O)Nc1ccc(C(F)(F)F)cc1)OCCCC[C@H](C)O2
not listed: [7] | [8]
inactive: all other assays above

C[C@@H]1CCCCO[C@H](CN(C)CC2CCCCC2)[C@H](C)CN([C@@H](C)CO)C(=O)c2cc(NS(=O)(=O)c3ccc(Cl)cc3)ccc2O1
inactive: [1] | [2] | [3] | [4] | [7] 13.1% [at 0.5 µM, hits give low values] | [5] | [6] | [8]

C[C@@H]1CCCCO[C@H](CN(C)Cc2ccc3c(c2)OCO3)[C@@H](C)CN([C@@H](C)CO)C(=O)c2cc(NC(=O)Nc3ccc(C(F)(F)F)cc3)ccc2O1
inactive: [1] | [2] | [3] | [4] | [7] -12% | [5] | [6]

C[C@@H]1CCCCO[C@@H](CN(C)Cc2ccc(Cl)c(Cl)c2)[C@H](C)CN([C@@H](C)CO)C(=O)c2cc(NC(=O)Nc3ccc(C(F)(F)F)cc3)ccc2O1
not listed: [7]
inactive: all other assays above

C[C@@H]1CN([C@H](C)CO)C(=O)c2cc(NC(=O)CCC(F)(F)F)ccc2O[C@@H](C)CCCCO[C@@H]1CN(C)Cc1ccc(C(F)(F)F)cc1
inactive: [1] | [2] | [3] | [4] | [5]

C[C@H]1CCCCO[C@H](CN(C)Cc2ccc(Cl)c(Cl)c2)[C@@H](C)CN([C@@H](C)CO)C(=O)c2cc(NC(=O)Nc3ccc(C(F)(F)F)cc3)ccc2O1
inactive: [1] | [2] | [3] | [5] | [6]

C[C@@H]1CCCCO[C@H](CN(C)Cc2ccc(C(F)(F)F)cc2)[C@H](C)CN([C@H](C)CO)C(=O)c2cc(NS(=O)(=O)c3ccc(Cl)cc3)ccc2O1
inactive: [1] | [2] | [3] | [5]

C[C@H]1CCCCO[C@@H](CN(C)S(=O)(=O)c2ccccc2)[C@@H](C)CN([C@@H](C)CO)C(=O)c2cc(NC(=O)Nc3ccc(C(F)(F)F)cc3)ccc2O1
inactive: [1] | [2] | [3] | [5] | [6]

C[C@H](CO)N1C[C@H](C)[C@@H](CN(C)S(=O)(=O)c2ccccc2)OCCCC[C@H](C)Oc2ccc(NS(=O)(=O)c3ccc(Cl)cc3)cc2C1=O
not listed: [6] | [7]
inactive: all other assays above

Cc1ccc(S(=O)(=O)N(C)C[C@H]2OCCCC[C@H](C)Oc3ccc(NS(=O)(=O)c4ccc(Cl)cc4)cc3C(=O)N([C@H](C)CO)C[C@@H]2C)cc1
inactive: [1] | [2] | [3] | [5] | [6]

C[C@@H]1CCCCO[C@@H](CN(C)C(=O)Nc2ccc(C(F)(F)F)cc2)[C@H](C)CN([C@H](C)CO)C(=O)c2cc(NS(=O)(=O)c3cccs3)ccc2O1
inactive: [1] | [2] | [3] | [5]

C[C@@H]1CN([C@H](C)CO)C(=O)c2cc(NC(=O)Nc3ccc(F)cc3)ccc2O[C@@H](C)CCCCO[C@H]1CN(C)S(=O)(=O)c1ccccc1
not listed: [7]
inactive: all other assays above

C[C@@H]1CCCCO[C@@H](CN(C)Cc2ccc(C(F)(F)F)cc2)[C@@H](C)CN([C@@H](C)CO)C(=O)c2cc(NS(=O)(=O)c3ccc(Cl)cc3)ccc2O1
inactive: [1] | [2] | [3] | [5] | [6]

COc1ccc(S(=O)(=O)N(C)C[C@H]2Oc3cc(C#CC4CCCC4)ccc3S(=O)(=O)N([C@@H](C)CO)C[C@@H]2C)cc1
inactive: [1] | [2] | [3] | [5]

C[C@@H]1CN([C@H](C)CO)C(=O)c2cc(NS(=O)(=O)c3ccc(F)cc3)ccc2O[C@@H](C)CCCCO[C@H]1CN(C)Cc1ccc(C(F)(F)F)cc1
inactive: [1] | [2] | [3] | [5] | [6]

N#Cc1ccc(-c2ccc(C3[C@@H]4CN(C(=O)c5ccc6c(c5)OCO6)C[C@H]3N4)cc2)cc1 (stereo partly drawn)
not listed: [7]
inactive: all other assays above

Cc1noc(C)c1S(=O)(=O)Nc1ccc2c(c1)CC(=O)N([C@@H](C)CO)C[C@@H](C)[C@H](CN(C)Cc1ccc(Cl)c(Cl)c1)O2
inactive: [1] | [2] | [3] | [5] | [6]

C[C@@H]1CN([C@@H](C)CO)S(=O)(=O)c2ccc(C#Cc3ccccc3F)cc2O[C@H]1CN(C)C(=O)c1ccc2c(c1)OCO2
inactive: [1] | [2] | [3] | [5]

C[C@@H]1CN([C@@H](C)CO)C(=O)c2c(c3ccccc3n2C)-c2ccccc2CO[C@@H]1CN(C)S(=O)(=O)c1ccc(C(F)(F)F)cc1
inactive: [1] | [2] | [3] | [7] -38.5% | [5] | [6] | [8]
